Shown are actives, neighbours in structure and some others; about 6.5% of the full set was active somewhere.
HCMV inh: qHTS Assay for inhibitors of the human cytomegalovirus (HCMV). HFF cells, HCMV-luciferase reporter, 72 h; hits give low values. activity change, negative = inhibition, % at 57.5 µM. 4.5% of 410,000 active; in the data active = activity change below about -60%; inconclusive = no clear call, values can overlap the other calls; inactive = above about -39%
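Two compound doses tested in HFFs infected with HCMV-luciferase, MOI 1 PFU/cell, 72 h at 37C. Lysate luminescence read with OneGlo; data normalized against buffer-only and 10uM Salinomycin inhibitor controls.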
VACV mCherry inh: qHTS for Stage-Specific Inhibitors of Vaccinia Orthopoxvirus: mCherry Reporter Primary qHTS | Vaccinia virus mCherry reporter infection, fluorescence | AID 720579, 2013 | 0.63% of 310,000 active | Potency, µM (highest dose often 36.5 µM), for the others: at the top dose activity change, negative = inhibition, most hits filed as inhibitors; calls by dose curve; tested in A549 cells; also: potency is read from the fitted curve at half-maximal effect; nearly all actives have a fitted effect of over 35% in size
MARV entry inh: qHTS for inhibitors of binding or entry into cells for Marburg Virus. Marburg virus pseudotyped entry inhibition, cell reporter. 1.8% of 300,000 active. AID 540276, 2011. Potency, µM (highest dose often 37.8 µM), without a hit: at the top dose activity change, negative = inhibition, hits mostly inhibitors; calls by dose curve; tested in HEK293 cells; also: potency is read from the fitted curve at half-maximal effect
LASV entry inh: qHTS for Inhibitors of binding or entry into cells for Lassa Virus; Potency, µM (top dose mostly 37.9 µM), without a hit: at the highest dose activity change, negative = inhibition, actives largely listed as inhibitors; Lassa virus pseudotype entry inhibition, cell reporter; 1.2% of 300,000 active; calls by dose curve; tested in HEK293 cells; also: potency is read from the fitted curve at half-maximal effect; nearly all actives have a fitted effect of over 50% in size
Vaccinia Venus: qHTS for Stage-Specific Inhibitors of Vaccinia Orthopoxvirus: Venus Reporter Primary qHTS; Potency, µM (top dose mostly 36.5 µM), for the others: at the highest dose activity change, negative = inhibition, hits mostly inhibitors; 0.46% of 330,000 active; Vaccinia virus Venus reporter expression, fluorescence; AID 720580, 2013; calls by dose curve; tested in A549 cells; also: potency is read from the fitted curve at half-maximal effect; nearly all actives have a fitted effect of over 30% in size
FMDV antiviral: High Throughput Screening for Foot and Mouth Disease Virus Antivirals. FMDV antiviral cell-based qHTS. Potency, µM (series often up to 57.9 µM), for the others: top-dose activity change, negative = inhibition, actives largely listed as inhibitors. 1.2% of 410,000 active; calls by dose curve; tested in HEK293T cells; also: read-out not given here; potency is read from the fitted curve at half-maximal effect; nearly all actives have a fitted effect of over 45% in size
Starred values were filed as active, the others as inactive; i = inactive; ? = inconclusive; / = no result given; + = active, no number; [ ] = another dose, or the depositor's remark. % is scaled to controls: 0 for no effect and ±100 for the full control effect.

SMILES	HCMV inh	VACV mCherry inh	MARV entry inh	LASV entry inh	Vaccinia Venus	FMDV antiviral
N#Cc1c(N2CCN(C(=O)c3ccco3)CC2)nc(-c2ccccc2)c2c1CCCC2	-78*	?	?	?	?	?
COc1ccc(CC(N)c2csc(NC(=O)Nc3ccc(F)cc3)n2)cc1 (stereo unspecified)	-10	-26%	/	/	-13%	-33%
COc1ccc(SCCc2nnc(-c3ccccc3)o2)cc1	-98*	/	/	/	/	-1%
COc1ccc(Cn2c(SCC(=O)N3CCN(c4ccc(F)cc4)CC3)nc3ccccc32)cc1	-67*	-10%	-29%[46.1 µM]	/	-16%	0%
Cc1nn(C)c(Nc2ccc(Br)cc2)c1Br	-83*	-16%	-22%[46.1 µM]	/	-16%	?
COc1ccc(/C=N/n2cnnc2SCc2ccccc2)cc1	7	/	-17%[46.1 µM]	?	-14%	-11%
O=C(Nc1ccccc1O)c1cc(S(=O)(=O)N2CCOCC2)ccc1Cl	/	/	-2%	-12%	-13%	0%
CSc1nc(NCCOC(C)=O)c(C#N)c(-c2ccc(C(C)(C)C)cc2)n1	-20	-19%	?	4%[46.1 µM]	-14%	?
CC(O)(c1ccc(F)c(F)c1)c1nc(-c2ccncc2)cs1 (stereo unspecified)	-31	-17%	/	/	-27%	0%
CCCCCc1cc(=O)oc2c(C(CCN3CCCC(C)C3)c3ccc(N(C)C)cc3)c(OC)cc(OC)c12 (stereo unspecified)	/	11µM*	/	/	?	-12%
O=C(OCc1ccccc1)N1CCOCCOCCN(C(=O)OCc2ccccc2)CCOCCOCC1	-13	-18%	?	?	-15%	22µM*
Oc1ccc(N2CCN(C(c3ccc(Cl)cc3)c3nnnn3Cc3ccc(F)cc3)CC2)cc1 (stereo unspecified)	/	-10%	/	/	-14%	/
CCOC(=O)/C=C/[C@@H](CCCCOCc1ccccc1)NC(=O)C(F)(F)F	-7	/	/	/	/	/
CC(C)N(CCC(=O)c1ccc2ccccc2c1)Cc1ccccc1	-77*	?	13µM*	5.2µM*	?	-29%
CCc1ccc(NC(=O)c2ccc3c(c2)CCN3S(C)(=O)=O)cc1	5	i	/	/	-28%	-7%
Cc1ccc(SCc2nc(N)nc(Nc3ccccc3C)n2)c(C)c1	-61*	/	-1%	-16%	/	27%
CCOC(=O)C(CC)Sc1ccc2nnc(-c3ccc(F)cc3)n2n1 (stereo unspecified)	/	-21%	/	/	6%	/
c1ccc2c(c1)-c1nc3ccccc3cc1C2N1CCCCC1 (stereo unspecified)	-102*	-4%	/	/	0%	-21%
Cc1ccn2c(Nc3c(C)cccc3C)c(-c3ccc(Cl)s3)nc2c1	-12	-16%	-26%[46.1 µM]	-5%[46.1 µM]	-11%	?
COCCNC(=O)COc1ccc(OCCNC[C@H](O)COc2ccccc2)cc1	/	i	/	/	-14%	-17%
COc1ccc(C)cc1NC(=O)CSc1nc(=O)n(Cc2ccccn2)c2c1CCC2	-12	-17%	/	13%[46.1 µM]	-25%	-29%
O=C(/C=C/c1cn(-c2ccccc2)nc1-c1cccnc1)N1CCCC1	17	/	/	/	/	11%
CCOC(=O)c1cc(-c2ccccc2)n(-c2cccc(C(=O)Nc3ccc(OCC)cc3)c2)c1C	-11	-14%	/	3%[46.1 µM]	-15%	-11%
Cc1ccc(S(=O)(=O)N(C)c2ccc(C(=O)NCC3CCCO3)cc2)cc1 (stereo unspecified)	-102*	/	2%	-7%	/	0%
Cc1ccc(C)c(NC(=O)CSc2cn(CC(=O)N3CCCC3)c3ccccc23)c1	45	i	/	3%[46.1 µM]	-11%	-14%
SMILES	HCMV inh	VACV mCherry inh	MARV entry inh	LASV entry inh	Vaccinia Venus	FMDV antiviral
COc1ccc(C(=O)c2cc([N+](=O)[O-])ccc2N2CCOCC2)cc1	-99*	?	?	?	?	-12%
COc1ccc(NC(=O)Cn2nc(C)c3c(C)n(-c4ccccc4)nc3c2=O)cc1OC	-7	-10%	/	-5%[46.1 µM]	-4%	-15%
Cc1ccc2nc(Cl)c3cc(C(=O)NCCCN4CCC(C)CC4)sc3c2c1	5	-6%	6%[46.1 µM]	?	-9%	-13%
COc1ccc(NC(C)=O)cc1S(=O)(=O)NCc1ccc2c(c1)OCO2	-88*	-15%	/	/	-9%	0%
CC(C)C[C@H]1COc2cccc(F)c2S(=O)(=O)N1	7	/	?	3%[46.1 µM]	/	/
CC(=O)Nc1ccc(Nc2cc3c(cn2)nc(-c2cccc(F)c2)n3C)cc1	21	/	/	/	/	/
Cc1ccccc1-c1nn(-c2ccc(F)cc2F)cc1CNCCCN(C)C	?	-10%	3.5µM*	?	-21%	-11%
Cc1nnc(SCC(=O)N/N=C/c2ccc(-c3ccc(C)c(Cl)c3)o2)s1	-65*	-5%	-25%	?	-21%	-24%
Nc1ccc(N2CCCC2)c(S(=O)(=O)Nc2cccc(C(F)(F)F)c2)c1	-69*	-1%	-22%	-2%	-6%	22%
COCCCNc1cc(C)nc2ccccc12	73	-9%	2%	-6%	-2%	-4%
CC(C)C[C@H]1COc2c(Cl)cccc2S(=O)(=O)N1Cc1ccc(F)cc1F	-13	/	/	/	/	/
O=S(=O)(O)Sc1ccccc1	-87*	-17%	/	/	-8%	-12%
COc1cccc(N2CC(NC(=O)Cc3cccs3)CC2=O)c1 (stereo unspecified)	75	-8%[7.34 µM]	/	-23%[46.1 µM]	-8%[7.34 µM]	-10%
COC(=O)CC=C[C@@H](C)[C@@H](Cc1ccccc1Br)OC	/	/	-4%[14.2 µM]	0%[14.3 µM]	/	/
COc1cccc(Cn2cccc(NC(=O)Nc3cccc(C#N)c3)c2=O)c1	-62*	-22%	/	/	-12%	-11%
CCOc1ccc(-n2cc(-c3ccccc3)c3c(NCc4ccc(F)cc4)ncnc32)cc1	-15	-17%	/	15%[46.1 µM]	-12%	-20%
COc1ccc(/C=C/C(=O)c2nc3ccccc3n2CC(=O)c2ccc(OC)cc2)cc1	19	/	?	-25%	/	-11%
CCOC(=O)c1ccc2c(c1)N(Cc1cccc([N+](=O)[O-])c1)C(=O)c1ccccc1S2	8	-8%	/	-11%[46.1 µM]	0%	-21%
Fc1ccc(Nc2nc(SCc3cccc(Cl)c3)nc3ccccc23)cc1	-95*	-17%	/	21%[46.1 µM]	-21%	-26%
CSc1nc2sc3c(c2c(=O)[nH]1)CC[C@@H](C)C3	/	/	23%	/	/	/
Cc1cccc(NC(=O)c2cc(S(=O)(=O)c3ccccc3)ccc2Cl)c1	-107*	/	?	?	?	-40%

Screens from PubChem BioAssay.
